PI5P4Ka inh: PI5P4K alpha (human) kinase inhibition; PI5P4Kalpha enzyme, ADP-Glo luminescence, 60 min; hits give low values; max response, %; 1.2% of 330,000 active; active = max response of -50% or lower; inconclusive = between -30% and -50%; inactive = -30% or higher; note: value at the top dose of about 77 µM
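Compounds were pin-transferred onto PI5P4Kalpha and substrate in HEPES pH 7.4 buffer with EGTA, CHAPS and 5% DMSO. ATP (5 microM final) started the reaction, which ran 60 minutes at room temperature before ADP-Glo detection.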
RECQ1 inh: RECQ1 (human) helicase inhibition; RECQ1 DNA unwinding, red fluorescence kinetic read; 0.54% of 240,000 active; AID 2549; P46063; Potency, µM (doses to about 57.3 µM), for the others: top-dose activity, negative = inhibition, hits mostly inhibitors;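 note: potency is the fitted concentration of half-maximal effect; plate controls were vehicle for no effect and no enzyme for full effect; nearly all actives have a fitted effect of over 30% in size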
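RECQ1T1 50 nM; forked duplex (20 bp + 30-nt ss tails) 200 nM, ATP 2 mM final; pH 8.0, 2 mM MgCl2, 2.5 ug/ml poly(dI-dC); 15 min compound preincubation; discontinuous kinetic read over 2 h at RT.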
APEX1 inh: APE1 (human) endonuclease inhibition. P27695. recombinant APE1, TAMRA/BHQ-2 abasic DNA cleavage fluorescence. Potency, µM (doses to about 65.8 µM), for the others: top-dose activity change, negative = inhibition, most hits filed as inhibitors. 0.35% of 350,000 active;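 note: potency is the fitted concentration of half-maximal effect; plate controls were vehicle for no effect and reference inhibitor for full effect; nearly all actives have a fitted effect of over 55% in size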
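APE1 at 0.75 nM preincubated 15 min at room temperature with compound. Reaction then started with 50 nM double-stranded THF-abasic substrate labelled with TAMRA/BHQ-2, and 525/598 nm fluorescence read kinetically. Activity taken as third-minus-first read difference, normalized to DMSO and NSC13755 controls.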
FEN1 inhibitor: human FEN1 inhibition | Potency, µM (highest dose often 114 µM), without a hit: at the highest dose activity change, negative = inhibition, actives largely listed as inhibitors | P39748 | 0.35% of 390,000 active | Recombinant FEN1 flap cleavage, fluorescence, 15 min | AID 588795; note: potency is the fitted concentration of half-maximal effect; nearly all actives have a fitted effect of over 65% in size
Target sequence (P39748 whole entry, looked up): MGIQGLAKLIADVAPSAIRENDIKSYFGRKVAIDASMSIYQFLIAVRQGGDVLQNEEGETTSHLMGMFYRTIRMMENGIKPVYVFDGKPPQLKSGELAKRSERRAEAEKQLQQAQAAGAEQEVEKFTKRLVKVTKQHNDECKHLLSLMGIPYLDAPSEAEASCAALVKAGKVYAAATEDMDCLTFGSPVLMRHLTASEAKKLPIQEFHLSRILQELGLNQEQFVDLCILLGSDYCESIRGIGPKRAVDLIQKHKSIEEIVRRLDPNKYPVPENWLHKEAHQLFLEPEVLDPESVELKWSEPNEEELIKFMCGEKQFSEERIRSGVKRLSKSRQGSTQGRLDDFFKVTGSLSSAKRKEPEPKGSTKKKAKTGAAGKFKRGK
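Read-out was taken twice, immediately and after 15 min, following addition of 50 nM substrate to 10 nM FEN1 that had sat with test compound for 15 min at room temperature. Curves came from a four-parameter Hill model.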
WRN inhibitor: inhibitors of human WRN helicase; AID 651768; Q14191; Potency, µM (highest dose often 114 µM), for inactives: at the highest dose activity change, negative = inhibition, usual class: inhibitors; WRN helicase unwinding, fluorescent forked duplex, kinetic; 0.46% of 360,000 active; note: potency is the fitted concentration of half-maximal effect; nearly all actives have a fitted effect of over 55% in size
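Screening of the MLSMR collection measured strand separation of a quenched forked DNA duplex (100 nM) by 20 nM WRN with 2 mM ATP, all final. Compounds were preincubated with enzyme 15 min at room temperature.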
BLM inh: inhibitors of human Bloom syndrome helicase BLM. recombinant BLM DNA unwinding, fluorescence dequenching. P54132. 0.2% of 350,000 active. Potency, µM (doses to about 56.1 µM), for the others: at the highest dose activity change, negative = inhibition, hits mostly inhibitors;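 note: potency is the fitted concentration of half-maximal effect; plate controls were vehicle for no effect and no enzyme for full effect; nearly all actives have a fitted effect of over 35% in size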
An asterisk follows results filed as active; [ ] = remark or other dose. Sampled rows, rich in hits. Any-hit rate of the full collection: about 1.5%. Unless noted, calls come from the whole dose curve; as a rule, active = well fitted curve in the direction sought with a large enough effect; inconclusive = small, poorly fitted or top-dose-only effect, or another doubt; inactive = no such curve, though single readings can be large; an effect the other way counts as inactive or inconclusive. Unless noted, % is set by controls: 0 for no effect and ±100 for the full control effect.

Screening Cc1ccc(NC(=O)c2cc(N3C(=O)C=CC3=O)ccc2Cl)cc1C returned PI5P4Ka inh -76.0*, RECQ1 inh -11.3%, APEX1 inh 19.5%, FEN1 inhibitor 5.0%, WRN inhibitor inconclusive and BLM inh -4.4%.
`COc1ccc(/C=C2\SC(=S)N(NC(=O)c3ccncc3)C2=O)cc1OC` gave RECQ1 inh inactive, APEX1 inh 15.0% and BLM inh -1.2%.
For Cc1cccc(C(=O)NNC(=O)c2cc3cc4ccccc4nc3s2)c1 the results were PI5P4Ka inh 1.3, RECQ1 inh -3.2%, APEX1 inh 8.4%, FEN1 inhibitor -0.5%, WRN inhibitor -30.3% and BLM inh -4.9%.
Screening O=C(c1ccccc1)c1ccccc1N1C(=O)C=CC1=O returned PI5P4Ka inh inconclusive, RECQ1 inh -15.7%, APEX1 inh -0.8%, FEN1 inhibitor -10.3%, WRN inhibitor 12.6µM* and BLM inh -4.3%.
Cc1c(C(=O)N/N=C/c2ccc(O)c(Br)c2)sc(N)c1C#N was read as PI5P4Ka inh -83.9*, RECQ1 inh -9.6%, APEX1 inh -9.3%, FEN1 inhibitor -31.7%, WRN inhibitor -34.2% and BLM inh -7.7%.
Screening O=C(COc1ccccc1[N+](=O)[O-])Nc1cccc(C(=O)Nc2ccccc2C(=O)O)c1 returned PI5P4Ka inh -62.5*, APEX1 inh -4.7%, FEN1 inhibitor inconclusive, WRN inhibitor -18.7% and BLM inh -11.6%.
C=C(C)C(=O)Nc1ccc2c(c1)OCCOCCOCCO2 was read as PI5P4Ka inh -73.8*, RECQ1 inh inconclusive, APEX1 inh -1.3%, FEN1 inhibitor inconclusive, WRN inhibitor inconclusive and BLM inh inconclusive.
COc1cc(OC)c(OC)cc1/C=N/Nc1ncnc2c1[nH]c1ccccc12 was read as PI5P4Ka inh -11.8, RECQ1 inh -1.2%, APEX1 inh 4.0%, FEN1 inhibitor -3.5%, WRN inhibitor -21.9% and BLM inh 22.4µM*.
CCOC(=O)Nc1sc(C)nc1-c1ccccc1 was read as RECQ1 inh inactive, APEX1 inh 1.1%, FEN1 inhibitor -1.1%, WRN inhibitor -13.4% and BLM inh 1.6%.
`COc1ccc(-c2c(C)c3ccc(O)c(CN4CCC(C)CC4)c3oc2=O)cc1OC` gave FEN1 inhibitor -6.0% and BLM inh -0.8%.
Cc1cc(C)c(S(=O)(=O)NCCc2sc3nc(-c4ccc(F)cc4)nn3c2C)c(C)c1 was read as FEN1 inhibitor inconclusive and BLM inh -6.5%.
Screening Cc1ccccc1N1CC(=O)N(c2ccccc2C)CC1=O returned PI5P4Ka inh 1.6, RECQ1 inh -7.0%, APEX1 inh 0.0%, FEN1 inhibitor -1.5%, WRN inhibitor -3.2% and BLM inh -2.9%.
`CCc1ccc(NC(=O)c2ccc3c(c2)c(C)c(C)n3Cc2ccccc2)cc1` gave FEN1 inhibitor -2.2% and BLM inh -7.4%.

Compound activity deposited in PubChem by National Center for Advancing Translational Sciences (NCATS).
